Test results taken from PubChem BioAssay (EPA / NIEHS).
Some structures have more than one record in an assay (separate samples or runs), and their calls can disagree. Calls of active or inactive are those of the source. The calls were made as follows: active = hit-call score of the fitted dose curve at least 0.9, where 1 is the maximum; inactive = score below 0.9.

Key:
[1] = read-out: Tumor necrosis factor (Homo sapiens) (UniProt P01375); test: BSK_LPS_TNFa: BioMAP Diversity Plus: LPS Assay for Tumour Necrosis Factor alpha (TNFa) Biomarker Activity (AID 2283085); details: primary human HUVEC with PBMC; actives raise or lower the signal
Method in brief: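 Read-out is ELISA of TNFa in primary human endothelial cell–PBMC co-cultures at 24 h after compound. Activity in either direction was fitted against DMSO.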

[2] = read-out: Vascular cell adhesion molecule 1 (VCAM1), VCAM1 (gene 7412); test: BSK_LPS_VCAM1: BioMAP Diversity Plus: LPS Assay for Vascular cell adhesion molecule 1 (VCAM1) Biomarker Activity (AID 2283086); details: primary human HUVEC with PBMC; actives raise or lower the signal
Method in brief: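 HUVEC + PBMC co-culture, LPS system; compound 24 h; VCAM-1 by ELISA; bidirectional fit vs DMSO control; parallel SRB (0.1%, TCA-fixed, 560 nm) for cytotoxicity.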

CD38, CD38 (gene 952) = test: BSK_SAg_CD38: BioMAP Diversity Plus: SAg Assay for CD38 Biomarker Activity (AID 2283087); details: primary human HUVEC with PBMC; actives raise or lower the signal
Method in brief: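 Human HUVEC plus PBMC co-culture stimulated with superantigen; CD38 measured by ELISA 24 h after chemical dosing. Fluorescence read-out, bidirectional fit against DMSO; cytotoxicity tracked in parallel by SRB and Alamar Blue.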

CD40, CD40 (gene 958) = test: BSK_SAg_CD40: BioMAP Diversity Plus: SAg Assay for CD40 Biomarker Activity (AID 2283088); details: primary human HUVEC with PBMC; actives raise or lower the signal
Method in brief: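 HUVEC/PBMC co-culture, 24 h post-dose; CD40 by ELISA, fluorescence intensity; bidirectional fit vs DMSO negative control.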

CD69, CD69 (gene 969) = test: BSK_SAg_CD69: BioMAP Diversity Plus: SAg Assay for CD69 Biomarker Activity (AID 2283089); details: primary human HUVEC with PBMC; actives raise or lower the signal;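 as to AC50: cell surface CD69 protein quantified by ELISA with fluorescence detection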
Method in brief: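 HUVEC co-cultured with PBMC were dosed with chemical, and CD69 was measured by ELISA with fluorescence read-out 24 h later. Bidirectional curve fitting used DMSO as negative control and activity baseline.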

[3] = read-out: Monocyte Chemoattractant Protein-1 (MCP1), CCL2 (gene 6347); test: BSK_SAg_MCP1: BioMAP Diversity Plus: SAg Assay for Monocyte Chemoattractant Protein-1 (MCP1) Biomarker Activity (AID 2283090); details: primary human HUVEC with PBMC; actives raise or lower the signal
Method in brief: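 MCP-1 levels in the endothelial–PBMC SAg co-culture were quantified by ELISA at 24 h post-dosing; both increases and decreases versus DMSO scored. Cytotoxicity monitored by SRB total protein in parallel cultures.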

[4] = read-out: E-selectin (Homo sapiens) (UniProt P16581); test: BSK_SAg_Eselectin: BioMAP Diversity Plus: SAg Assay for Eselectin Biomarker Activity (AID 2283091); details: primary human HUVEC with PBMC; actives raise or lower the signal
Method in brief: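 E-selectin ELISA readout at 24 h post-dosing in human umbilical vein endothelial cell/PBMC co-culture; gain or loss of signal fitted relative to DMSO baseline.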

[5] = read-out: Monokine induced gamma interferon (MIG), CXCL9 (gene 4283); test: BSK_SAg_MIG: BioMAP Diversity Plus: SAg Assay for Monokine induced gamma interferon (MIG) Biomarker Activity (AID 2283092); details: primary human HUVEC with PBMC; actives raise or lower the signal
Method in brief: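 HUVEC plus human PBMC co-culture, chemicals dosed and MIG (CXCL9) quantified by ELISA at 24 h. Bidirectional curve fitting against DMSO as negative control and baseline, so both gain and loss of signal count as activity.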

[6] = BSK_SAg_PBMCCytotoxicity: PBMC Cytotoxicity Assessment in the BioMAP Diversity Plus: SAg Assay (AID 2283093); details: primary human HUVEC with PBMC;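 also: PBMC viability measured as Alamar Blue reduction fluorescence at 546/580 nm; fitted both ways against DMSO so a hit may be loss or gain of signal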;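 as to AC50: PBMC superantigen activated with SEB plus TSST-1 one hour after compound addition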
Method in brief: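 HUVEC/PBMC co-culture; PBMC exposed to chemical 1 h before SEB and TSST-1 activation (20 ng/mL each), incubated 90 h, then Alamar Blue 6 h, fluorescence 546/580 nm. Bidirectional fit versus DMSO baseline.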

[7] = read-out: Interleukin-8 (IL8), CXCL8 (gene 3576); test: BSK_SAg_IL8: BioMAP Diversity Plus: SAg Assay for Interleukin-8 (IL8) Biomarker Activity (AID 2283094); details: primary human HUVEC with PBMC; actives raise or lower the signal
Method in brief: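 ELISA read-out of IL-8 in a primary human vascular co-culture (umbilical vein endothelium plus PBMC), taken 24 h after compound addition. Values derive from bidirectional fits against DMSO negative controls.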

Chain of E-selectin (Homo sapiens) (P16581 whole entry, looked up): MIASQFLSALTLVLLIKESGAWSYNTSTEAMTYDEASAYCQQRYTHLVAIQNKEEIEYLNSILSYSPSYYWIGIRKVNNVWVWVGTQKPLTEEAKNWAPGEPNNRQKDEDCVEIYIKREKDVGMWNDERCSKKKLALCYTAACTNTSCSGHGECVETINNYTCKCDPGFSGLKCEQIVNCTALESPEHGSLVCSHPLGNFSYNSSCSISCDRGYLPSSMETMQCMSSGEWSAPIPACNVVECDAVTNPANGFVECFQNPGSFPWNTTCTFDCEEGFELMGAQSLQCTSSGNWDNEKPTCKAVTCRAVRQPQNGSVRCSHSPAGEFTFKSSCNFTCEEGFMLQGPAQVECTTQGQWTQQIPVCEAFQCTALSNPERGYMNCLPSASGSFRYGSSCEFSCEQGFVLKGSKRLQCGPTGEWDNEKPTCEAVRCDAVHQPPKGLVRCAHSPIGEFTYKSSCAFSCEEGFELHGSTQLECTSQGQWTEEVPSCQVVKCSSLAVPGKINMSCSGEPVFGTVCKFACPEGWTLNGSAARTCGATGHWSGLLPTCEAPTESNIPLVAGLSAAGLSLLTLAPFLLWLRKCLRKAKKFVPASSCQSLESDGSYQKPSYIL
Chain of Tumor necrosis factor (Homo sapiens) (P01375 whole entry, looked up): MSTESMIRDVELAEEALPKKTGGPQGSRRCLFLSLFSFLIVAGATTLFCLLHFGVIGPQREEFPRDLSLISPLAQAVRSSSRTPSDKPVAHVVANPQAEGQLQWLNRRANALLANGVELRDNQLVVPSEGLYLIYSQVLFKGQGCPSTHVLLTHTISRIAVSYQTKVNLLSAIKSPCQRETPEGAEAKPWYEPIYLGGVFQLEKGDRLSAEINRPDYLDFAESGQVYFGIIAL

Compound | outcome [1] | outcome [2] | outcome (CD38, CD38 (gene 952)) | outcome (CD40, CD40 (gene 958)) | outcome (CD69, CD69 (gene 969)) | outcome [3] | AC50 [4] | outcome [5] | outcome [6] | outcome [7] | AC50 [1] | AC50 [2] | AC50 (CD38, CD38 (gene 952)) | AC50 (CD40, CD40 (gene 958)) | AC50 (CD69, CD69 (gene 969)) | AC50 [3] | AC50 [6] | AC50 [7] | outcome [4] | AC50 [5]
CCOP(=S)(OCC)SCSP(=S)(OCC)OCC | inactive | inactive | inactive | inactive | inactive | inactive | 15.2 µM (active) | inactive | inactive | inactive |  |  |  |  |  |  |  |  |  | 
Cn1sc(Cl)cc1=O |  |  |  |  |  |  | 20 µM (active) | inactive |  |  | 31.2 µM (active) | 29.3 µM (active) | 31.3 µM (active) | 26.4 µM (active) | 26.4 µM (active) | 30.7 µM (active) | 16.9 µM (active) | 20 µM (active) |  | 
COP(=S)(OC)Oc1c(Cl)cc(C)cc1Cl | inactive |  | inactive | inactive | inactive | inactive |  | inactive | inactive | inactive |  | 13.8 µM (active) |  |  |  |  |  |  | inactive | 
Oc1cccc2cccnc12 | inactive |  | inactive | inactive | inactive | inactive | 2.77 µM (active) | inactive |  | inactive |  | 3.97 µM (active) |  |  |  |  | 3.57 µM (active) |  |  | 
COC[C@H](C)N(C(=O)CCl)c1c(C)csc1C | inactive | inactive | inactive | inactive | inactive | inactive |  | inactive | inactive | inactive |  |  |  |  |  |  |  |  | inactive | 
CC12CC1(C)C(=O)N(c1cc(Cl)cc(Cl)c1)C2=O (stereo unspecified) | inactive | inactive | inactive | inactive | inactive | inactive |  | inactive | inactive | inactive |  |  |  |  |  |  |  |  | inactive | 
Cc1ccccc1N | inactive | inactive | inactive | inactive | inactive | inactive |  | inactive | inactive | inactive |  |  |  |  |  |  |  |  | inactive | 
CCCCCCCCC(=O)NCc1ccc(O)c(OC)c1 | inactive | inactive | inactive | inactive | inactive | inactive |  | inactive | inactive | inactive |  |  |  |  |  |  |  |  | inactive | 
COc1cc(-c2ccc(N)c(OC)c2)ccc1N | inactive | inactive | inactive | inactive | inactive | inactive | 11.8 µM (active) | inactive | inactive | inactive |  | 23.9 µM (active) |  |  |  |  |  | 7.64 µM (active) |  | 
OCc1ccco1 | inactive | inactive | inactive | inactive | inactive | inactive |  | inactive | inactive | inactive |  |  |  |  |  |  |  |  | inactive | 
CCCCC(CC)CO[N+](=O)[O-] (stereo unspecified) | inactive | inactive | inactive | inactive |  | inactive |  | inactive | inactive | inactive |  |  |  |  |  |  |  |  | inactive | 
CC(C)(OO)c1ccccc1 | inactive | inactive | inactive | inactive | inactive | inactive |  | inactive | inactive | inactive |  |  |  |  |  |  |  |  | inactive | 
O=Cc1cccc(Oc2ccccc2)c1 | inactive | inactive | inactive | inactive | inactive | inactive |  | inactive | inactive | inactive |  |  |  |  |  |  |  |  | inactive | 
C(=NC1CCCCC1)=NC1CCCCC1 |  |  |  |  |  |  | 3.97 µM (active) |  |  |  | 35.1 µM (active) | 30.4 µM (active) | 14.1 µM (active) | 17.3 µM (active) | 7.97 µM (active) | 19.3 µM (active) | 16.5 µM (active) | 3.97 µM (active) |  | 12.6 µM (active)
COc1cc(OC)nc(NC(=O)NS(=O)(=O)c2ncccc2C(=O)N(C)C)n1 | inactive | inactive | inactive | inactive | inactive | inactive |  | inactive | inactive | inactive |  |  |  |  |  |  |  |  | inactive | 
COC(=O)Cc1ccccc1 | inactive | inactive | inactive | inactive |  | inactive |  | inactive | inactive | inactive |  |  |  | 31.3 µM (active) |  |  |  |  | inactive | 
